Experimental data taken from publication PMC12431657, “Discovery and mechanistic insights of dibenzoylmethane as a broad spectrum inhibitor of coronavirus” (PLOS Pathogens, 2025).
Read-outs that look alike come from different tables or passages of the source. Out of some 3,300 compounds screened, about 95 (3%) showed an effect of 50% or more. This is one part of a sample in which strong results are shown more often than they occur.

Test system: HCoV-229E
Design: species or system Huh-7; HTS, protection from HCoV-229E induced cell death, luminescent cell viability (CellCounting-Lite 2.0), inhibition rate
Conditions: 24 h post infection, 1 h compound pre-incubation, 10 µM, inhibitor

SMILES	229E Inhibition rate	229E Inhibition rate (229E Inhibition rate, 24 h)
COC(=O)Cc1c[nH]c2ccccc12 [Methyl 2-(1H-indol-3-yl)acetate]	38.3%	
COc1cc(O)ccc1/C=C/C(=O)c1ccc(O)cc1 [Echinatin]	0%	
C=C(C)[C@H](C)c1cc(/C=C/C(=O)c2ccc(O)cc2)c(OC)cc1O [Licochalcone E]	61.6%	
COc1c(/C=C/C(=O)c2ccc(O)cc2)ccc(O)c1O [Licochalcone B]	25.4%	
CC1=C(O)C(=O)C(C)O1 (stereo not drawn) [Furaneol]	17.8%	
COc1cc2c(cc1OC)[C@@H](Cc1ccc(Oc3cc(C[C@@H]4c5cc(OC)c(OC)cc5CCN4C)ccc3O)cc1)N(C)CC2 [Dauricine]	3.6%	
O=C(/C=C/c1ccc(O)c(O)c1)OC[C@H]1O[C@@H](OCCc2ccc(O)c(O)c2)[C@H](O)[C@@H](O)[C@@H]1O [Calceolarioside B]	10.8%	
O=C(/C=C/c1ccc(O)c(O)c1)OC[C@@H](O)CO[C@@H]1O[C@H](CO)[C@@H](O)[C@H](O)[C@H]1O [Regaloside C]	52.3%	
O=C(/C=C/c1ccc(O)c(O)c1)c1ccc(O[C@@H]2O[C@H](CO)[C@@H](O)[C@H](O)[C@H]2O)c(O)c1O [Marein]	17.9%	
Cc1cn([C@@H]2O[C@H](CO)[C@@H](O)[C@H]2O)c(=O)[nH]c1=O [5-Methyluridine]	14.9%	
CC(C)c1cc2c(c(O)c1O)[C@@]13CCCC(C)(C)[C@@H]1[C@H](OC3=O)[C@H]2O [Rosmanol]	0%	
CC1NC(=O)CNC1=O (stereo not drawn) [Cyclo(Ala-Gly)]	39.9%	
CCCCCCCCCCCCCCCCC(C(=O)O)C(O)(CC(=O)O)C(=O)O (stereo not drawn) [Agaric acid]	18.4%	
CC(C)(O)[C@H]1CC[C@@](C)([C@H]2[C@@H](O)C[C@@]3(C)[C@@H]4C[C@H](O)[C@H]5C(C)(C)[C@@H](O)CC[C@@]56C[C@@]46CC[C@]23C)O1 [Cyclogalegenin]	12.6%	
CN[C@@H](C)[C@H]1[C@H](O)C[C@@]2(C)[C@@H]3CC[C@H]4C(C)(C)[C@@H](NC)CC[C@@]45C[C@@]35CC[C@]12C [Cyclovirobuxine D]	55.2%	
CC(C)(O)[C@@H]1CC[C@](C)([C@H]2[C@@H](O)C[C@@]3(C)[C@@H]4C[C@H](O)[C@H]5C(C)(C)[C@@H](O)CC[C@@]56C[C@@]46CC[C@]23C)O1 [Cycloastragenol]	8.6%	
CC(O)CC(=O)O (stereo not drawn) [3-Hydroxybutyric acid]	11.2%	
COc1cc2c(c(OC)c1OC)-c1c(cc3c(c1OC)OCO3)C[C@H](C)[C@H](C)C2 [Schisandrin B]		56.2%
C/C=C(\C)C(=O)O[C@@H]1c2cc(OC)c(OC)c(OC)c2-c2c(cc3c(c2OC)OCO3)C[C@H](C)[C@@]1(C)O [Tigloylgomisin P]	40.2%	
COc1cc2c(c(OC)c1OC)-c1c(cc3c(c1OC)OCO3)C[C@H](C)[C@@](C)(O)C2 [Schisandrol B]	7.8%	

SMILES	229E Inhibition rate	229E Inhibition rate (229E Inhibition rate, 24 h)
COc1cc2c(c(OC)c1OC)-c1c(cc3c(c1OC)OCO3)C[C@H](C)[C@H](C)C2 [Gomisin N]		42.9%
C/C=C(/C)C(=O)O[C@H]1c2cc(OC)c(OC)c(OC)c2-c2c(cc3c(c2OC)OCO3)C[C@H](C)[C@]1(C)O [Schisantherin B]	54.7%	
COc1cc2c(c(OC)c1OC)-c1c(cc(OC)c(OC)c1OC)C[C@H](C)[C@H](C)C2 [Schisandrin A]	35.1%	
COc1cc2c(cc1OC)-c1c(OC)c(OC)cc3c1[C@H](C2)N(C)CC3 [Glaucine]	14.2%	
CN1CCc2cc3c(c4c2C1Cc1ccccc1-4)OCO3 (stereo not drawn) [Roemerine]	25.9%	
COc1cc2c(c(OC)c1OC)-c1c(cc3c(c1O)OCO3)C[C@H](C)[C@@H](C)C2 [Gomisin M2]	19.3%	
COc1ccc2c(c1OC)CC1c3c(cc4c(c3-2)OCO4)CCN1C (stereo not drawn) [Crebanine]	62.7%	
COc1c2c(cc3c1-c1c(cc4c(c1OC)OCO4)C[C@H](C)[C@H](C)C3)OCO2 [Schisandrin C]	52.7%	
C/C=C(/C)C(=O)O[C@H]1c2cc(OC)c(OC)c(OC)c2-c2c(cc(OC)c(OC)c2OC)C[C@H](C)[C@]1(C)O [Angeloylgomisin Q]	42.2%	
COC(=O)/C=C/c1ccc(O)cc1 [Methyl p-coumarate]		15.5%
COC(=O)C1=CO[C@@H](O[C@@H]2O[C@H](CO)[C@@H](O)[C@H](O)[C@H]2O)[C@H]2[C@@H]1C=C[C@@]2(O)CO [Gardenoside]	10.6%	
CCCCCCCCCCCCCCCC(=O)OC[C@H](CO)OC(=O)CCCCCCCCCCCCCCC [1,2-Dipalmitoyl-sn-glycerol]	6%	
COC(=O)C1=CO[C@@H](O[C@@H]2O[C@H](CO)[C@@H](O)[C@H](O)[C@H]2O)[C@@H]2[C@@H](C)CC(=O)[C@]12O [Hastatoside]	0%	
C[C@H](CC(=O)O)[C@H]1CC[C@H]2[C@@H]3[C@H](O)C[C@@H]4C[C@H](O)CC[C@]4(C)[C@H]3C[C@H](O)[C@]12C [Norcholic acid]	0%	
Cc1cccc(CC(=O)O)c1 [m-Tolylacetic acid]	18.9%	
O=C1O[C@H]([C@@H](O)CO)C(O)=C1O [L-Ascorbic acid]		17.7%
OC[C@H]1O[C@@](CO)(O[C@H]2O[C@H](CO[C@@H]3O[C@H](CO)[C@@H](O)[C@H](O)[C@H]3O)[C@@H](O)[C@H](O)[C@H]2O)[C@@H](O)[C@@H]1O [Gentianose]	0%	
OC[C@H]1O[C@H](OC[C@H]2O[C@H](O[C@]3(CO)O[C@H](CO)[C@@H](O)[C@@H]3O)[C@H](O)[C@@H](O)[C@@H]2O)[C@H](O)[C@@H](O)[C@H]1O [Raffinose]	52.1%	
OC[C@H]1O[C@H](OC[C@H]2O[C@H](OC[C@H]3O[C@H](O[C@]4(CO)O[C@H](CO)[C@@H](O)[C@@H]4O)[C@H](O)[C@@H](O)[C@@H]3O)[C@H](O)[C@@H](O)[C@H]2O)[C@H](O)[C@@H](O)[C@H]1O [Stachyose (tetrahydrate)]	43.8%	
